Most compounds without a hit are left out; they make up all but 12% or so of the library.
G9a inh: blocks human histone lysine methyltransferase G9a; G9a H3K9 monomethylation, AlphaScreen, 2 h; Potency, µM (series often up to 102 µM), actives largely listed as inhibitors; AID 504332; hit rate 8.8% among 350,000; Q96KQ7; further: nearly all actives have a fitted effect of over 75% in size
Target sequence (Q96KQ7 913-1193 limits assumed): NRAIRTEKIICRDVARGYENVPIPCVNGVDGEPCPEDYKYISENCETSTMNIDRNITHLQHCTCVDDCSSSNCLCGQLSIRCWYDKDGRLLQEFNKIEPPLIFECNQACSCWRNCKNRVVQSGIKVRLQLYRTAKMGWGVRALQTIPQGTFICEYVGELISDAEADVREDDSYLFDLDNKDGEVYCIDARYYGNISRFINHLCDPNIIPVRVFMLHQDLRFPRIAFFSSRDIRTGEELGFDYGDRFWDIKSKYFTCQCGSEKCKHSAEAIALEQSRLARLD
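Quantitative HTS format: methyltransferase activity on a biotin-tagged H3K9 peptide is measured by AlphaScreen, using a rabbit anti-monomethyl-H3K9 antibody with streptavidin donor and anti-IgG acceptor beads. Final levels are 20 nM enzyme, 500 nM peptide, 20 uM SAM; 2 h RT.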
BAZ2B inh: blocks human BAZ2B; AlphaScreen BAZ2B-H3K14Ac peptide displacement; Potency, µM (doses to about 114 µM), actives largely listed as inhibitors; hit rate 4.4% among 360,000; AID 504333; further: nearly all actives have a fitted effect of over 60% in size
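Complex of BAZ2B and biotin-H3K14Ac (50 nM apiece) forms over 30 min at RT, then faces library compounds up to 110 uM for another 30 min; AlphaScreen beads added, 20 min dark incubation, luminescence read.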
JMJD2A Tudor: inhibitors of human JMJD2A Tudor domain. O75164. AlphaScreen JMJD2A-Tudor / H3K4me3 peptide binding. Potency, µM (doses to about 114 µM), most hits filed as inhibitors. hit rate 4.4% among 390,000; further: nearly all actives have a fitted effect of over 50% in size
HP1b binding inh: HP1-beta chromodomain-methylated histone interaction inhibition; hit rate 0.56% among 390,000; AlphaScreen HP1-beta / biotin-H3K9me3 peptide binding; Potency, µM (highest dose often 114 µM), hits mostly inhibitors; P83916; AID 540317; further: nearly all actives have a fitted effect of over 70% in size
Target sequence (P83916 whole entry, looked up): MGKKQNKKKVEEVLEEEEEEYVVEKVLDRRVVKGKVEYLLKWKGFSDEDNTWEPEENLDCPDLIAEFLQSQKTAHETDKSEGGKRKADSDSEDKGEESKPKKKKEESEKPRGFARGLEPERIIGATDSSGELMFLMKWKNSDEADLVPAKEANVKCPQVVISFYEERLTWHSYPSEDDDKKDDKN
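HP1-beta protein (50 nM final) preincubated 30 min at room temperature with biotinylated H3(1-18)K9me3 peptide (50 nM) in PBS pH 7.4, 0.01% Tween-20, then compound added for 30 min. AlphaScreen streptavidin donor/nickel chelate acceptor beads (10 ug/mL final), 30 min dark, luminescence read.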
L3MBTL1 block: inhibitors of human L3MBTL1. Q9Y468. AlphaScreen L3MBTL1–H3K9me1 peptide binding. Potency, µM (series often up to 57.1 µM), hits mostly inhibitors. hit rate 0.66% among 230,000. AID 485360; further: nearly all actives have a fitted effect of over 60% in size
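L3MBTL1 50 nM + b-AHA-H3(1-15)K9me1 75 nM, 30 min RT; compound added, 30 min RT; streptavidin donor/Ni-chelate acceptor beads 10 ug/mL each final, 30 min RT dark; AlphaScreen read.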
Sfp inh: Sfp phosphopantetheinyl transferase inhibition; Q9F4F7; Biochemical Sfp PPTase activity, qHTS; Potency, µM, hits mostly inhibitors; hit rate 3.5% among 310,000;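 further: the enzyme is Sfp with the accession as filed and its product quenches rhodamine fluorescence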
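After 15 min at room temperature with compound, 15 nM Sfp received 5 uM rhodamine-CoA plus 12.5 uM BHQ-2-ybbR (50 mM Hepes pH 7.6, 10 mM MgCl2). Rate came from the fluorescence difference over 30 min, ex 525/em 598 nm.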
Hits are given with their value; 0 = inactive; ? = inconclusive; - = not tested or not shown; [ ] = dose if it differs, or a comment. The call rests on the fitted dose curve; in most records, active means well fitted curve in the direction sought with a large enough effect; inconclusive means small, poorly fitted or top-dose-only effect, or another doubt; inactive means no such curve, though single readings can be large; an effect the other way counts as inactive or inconclusive.

SMILES	G9a inh	BAZ2B inh	JMJD2A Tudor	HP1b binding inh	L3MBTL1 block	Sfp inh
c1ccc(CCNCc2ccco2)nc1	-	-	0	0	-	-
O=C(CSc1ccsc1[N+](=O)[O-])Nc1cc(F)ccc1F	35.5µM	20µM	44.7µM	?	39.8µM	0
Cc1ccccc1/C=C/c1cccc[n+]1C	?	0	0	0	0	0
Cc1snc(SCC(=O)c2ccc(Cl)cc2)c1C#N	20µM	0	0	0	0	28µM
COc1ccc(NS(=O)(=O)c2cc(NC(=O)C3CCCO3)ccc2N2CCCC2)cc1 (stereo not given)	25.1µM	0	0	0	0	0
CN(C)c1ccc(C(CNS(=O)(=O)c2ccc(F)cc2)c2c[nH]c3ccccc23)cc1 (stereo not given)	10µM	18µM	25µM	?	?	0
COc1ccc(CCNC(=O)CCc2c(C)c3cc4c(C)c(C)oc4cc3oc2=O)cc1	0	0	0	0	-	-
CCc1nnc(NC(=O)CN2CCN(c3ccccc3OC)CC2)s1	?	0	56µM	?	0	?
Nc1nc(Cl)nc2ncn(Cc3ccccc3)c12	-	0	0	0	0	0
Cc1ccc(CN2CC(C(=O)Nc3cc(S(C)(=O)=O)ccc3Cl)CC2=O)cc1 (stereo not given)	?	50µM	0	0	0	0
CCCCNC(=O)C(CC)Sc1nnc(-c2ccc(OC)c(OC)c2)c(-c2ccc(OC)c(OC)c2)n1 (stereo not given)	0	0	0	0	-	-
CCOc1ccc(C(=O)OCC(=O)NC2CCCC2)cc1OCC	0[2.33 µM]	0	0	0	-	0
O=C1C(=O)N(CCN2CCOCC2)C(c2ccccc2)/C1=C(\O)c1ccc2c(c1)OCCO2 (stereo not given)	?	0	?	0	-	0
COc1cc2c(cc1OC)CN(c1ccc(F)cc1[N+](=O)[O-])CC2	35.5µM	39.8µM	50.1µM	?	-	25.1µM
CC1Cc2cc(/C(O)=C3/C(=O)C(=O)N(CCCn4ccnc4)C3c3ccco3)ccc2O1 (stereo not given)	?	?	32µM	0	0	0
CCOC(=O)c1c(NC(=O)CSc2nnnn2-c2ccc(OC)cc2)sc(C)c1C	?	0	50.1µM	?	-	5.01µM
CCOc1ccc(N2C(=O)CN(O)C=C3N=c4ccccc4=C32)cc1	0	?	-	-	0	4.5µM
O=C(Nc1nnc(S(=O)(=O)N2CCN(c3ccc(F)cc3)CC2)s1)c1ccco1	45µM	?	?	0	-	0
CN(C)C1(CNCC(O)c2ccccc2)CCCCC1 (stereo not given)	20µM	71µM	20µM	?	-	0
COc1cc(C(=O)O)c2c(c1C)OC(=O)c1c(C)cc(O)c(C=O)c1O2	-	-	0	0	-	-
CC(Sc1nnc(-c2ccccc2)c(-c2ccccc2)n1)C(=O)N1CCc2ccccc21 (stereo not given)	?	0	0	0	0	0
S=C(N/N=C/c1ccc(Cl)cc1)N1CCOCC1	?	?	0	0	?	0
COc1ccccc1-n1ncc2c(=O)[nH]c(SCC(=O)Nc3ccc(Cl)cc3)nc21	0	0	0	0	-	-
O=C(Nc1ccc(Cl)cc1)N1CCSC1=NCc1ccccc1	0	0	0	0	0	0
Cc1nc(N)sc1C(=O)N/N=C/c1ccco1	0	0	0	0	0	0
SMILES	G9a inh	BAZ2B inh	JMJD2A Tudor	HP1b binding inh	L3MBTL1 block	Sfp inh
CCCN(CC1CC1)C(=O)CSc1ncnc2sccc12	40µM	0	0	0	0	0
CCOc1cccc(NC(=O)/C(C#N)=C\c2cccnc2)c1	71µM	?	0	0	0	0
Cc1ccc(-c2nnc(Nc3cccc(O)c3)c3ccccc23)cc1S(=O)(=O)N1CCOCC1	0	0	?	0	-	-
CC1(C)Cc2c(C#N)c(N)sc(=S)c2CS1	25.1µM	0	50.1µM	?	0	15.8µM
O=C(N/N=C/c1ccc(-c2ccccc2[N+](=O)[O-])o1)[C@H]1C[C@@H]1c1ccccc1	8.9µM	?	?	0	?	25µM
Cc1ccc(C(=O)c2nc3c(n2O)CCCC3)cc1	?	0	35.5µM	0	-	0
COc1ccc(C(NC(C)=O)c2ccc3cccnc3c2O)c(OC)c1 (stereo not given)	0	28µM	79µM	0	?	0
O=C(O)c1cc(-c2ccccc2)n(-c2ccc(Cl)cc2Cl)n1	0	0	0	0	-	0
O=C(CCCN1C(=O)c2ccccc2C1=O)NC1=NCCS1	0	0	32µM	0	0	0
CCc1ccccc1NC(=O)C1=C(C)C(=O)OC12CCCCCC2	0	0	0	0	-	-
Cn1c(=O)c2c(SCC(=O)Nc3nccs3)nc(C3CC3)nc2n(C)c1=O	0	0	0	0	-	0
Fc1ccc(CNc2ncnc3nc[nH]c23)cc1	-	-	0	0	-	-
Cc1ccc(S(=O)(=O)N2CCN(c3nc(-c4cscn4)nc4ccccc34)CC2)cc1	-	-	?	0	-	-
O=C1c2ccccc2NC(c2ccc([N+](=O)[O-])cc2)N1O (stereo not given)	56.2µM	0	0	0	0	0
Cc1occc1-c1nnc(SCC(=O)NCC2CCCO2)n1C (stereo not given)	0	0	56.2µM	0	0	0
Cc1[nH]c2ccc(C(=O)OC(C)C(=O)N(C)c3ccccc3)cc2c1C (stereo not given)	0[0.501 µM]	50µM	?	?	0	-
CCNC(=S)N/N=C(\C)c1ccco1	35µM	0	0	0	0	56µM
CN(C)c1ccc(CNCCC(Cc2ccccc2)c2ccco2)cc1 (stereo not given)	22µM	22µM	20µM	?	-	45µM
CC1CCCC(C)N1CC(C)(C)NS(=O)(=O)c1ccc(Cl)cc1 (stereo not given)	?	50.1µM	0	0	-	0
CCOC(=O)c1ccc(-c2c(-c3ccc4c(c3)OCO4)noc2C)cc1F	-	0	0	0	0	0
CCn1c(=O)n(CC)c2cc(N3CCCC3)c(NC(=O)c3ccccc3OC)cc21	35µM	45µM	?	?	-	0
Cc1[nH]n(-c2ccccc2)c(=O)c1C(c1ccccc1[N+](=O)[O-])C(C#N)C#N (stereo not given)	28µM	?	?	0	-	0
CC(=O)Nc1nc(C)c(CCC2OCCO2)c(=O)[nH]1	0	0	0	0	-	0
Cc1ccc(C)n1-c1ccc(C(=O)NN)cc1	0	0	50µM	0	0	0
COc1ccc(C2(c3ccc(OC)cc3)NC(=O)N(CC(=O)Nc3ccccc3C)C2=O)cc1	-	0	0	0	-	79.4µM
Cc1cc(=O)[nH]c2nnc(SCc3ccccc3F)n12	0	0	0	0	-	-
CCc1ccc(OCc2n[nH]c(=S)n2C(C)CCCC(C)C)cc1 (stereo not given)	0	0	0	0	0	0
O=C(Cc1c[nH]c2ccccc12)Nc1nc2ccccc2[nH]1	79.4µM	0	?	0	0	0

Compound activity: PubChem, National Center for Advancing Translational Sciences (NCATS)
